# Laboratory results as given in PubChem BioAssay.
# The source made the active and inactive calls. Unless noted, the rule behind the calls is not given here.
# Assays:
# [1] = test system: Wnt5a (protein binding on small-molecule microarray); assay: Wnt5a binders on small-molecule microarray, primary screen, biophysical, 635/667 nm fluorescence (AID 1142); conditions: 635 nm fluorescence, higher = more signal;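 note: fluorescence read at 667 nm with signal to noise per printed feature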
# [2] = cell viability in Huh7 cells, primary screen, cytotoxicity control for HCV replication inhibitor project, CellTiter-Glo luminescence, basal, 48 h (AID 1143); conditions: Huh7 HCV replicon, higher = more signal, called active from +8 up or from −8 down;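 note: Huh7 hepatoma cells carrying a hepatitis C replication reporter with no stimulus; test concentration not given here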
# [3] = P. aeruginosa biofilm formation inhibitors, primary screen, PAO1 strain, BacTiter-Glo luminescence, LB-PBS (AID 1144); conditions: 12 h, higher = more signal
# [4] = CREB reporter modulators without forskolin, primary screen, cell-based, PC12, CRE-LacZ reporter, unstimulated (AID 1145); conditions: no forskolin, luminescence, 4.5 h, higher = more signal, called active from +8 up or from −8 down
# [5] = CREB reporter modulators under forskolin, primary screen, cell-based, PC12, CRE-LacZ reporter, forskolin-stimulated (AID 1146); conditions: luminescence, 4.5 h, higher = more signal, called active from +8 up or from −8 down;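 note: PC12 cells with 6xCRE LacZ reporter stimulated by forskolin 10 µM; beta-galactosidase reporter signal reflecting CREB driven transcription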
# [6] = molecular target: Streptavidin (Streptomyces avidinii) (UniProt P22629); assay: streptavidin binders on small-molecule microarray, primary screen, artefact control for SMM compound annotation, biophysical, 635/667 nm fluorescence (AID 1147); conditions: streptavidin binding, higher = more signal;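 note: signal reflects streptavidin binding to arrayed compounds as a control protein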
# [7] = small-molecule binders of probe aInhba, primary screen, biochemical, small-molecule microarray, 635/667 nm fluorescence (AID 1148); conditions: higher = more signal;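 note: score merges 667nm spot fluorescence with signal-to-noise for antibody binding to printed compounds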
# [8] = molecular target: Torsin-1A (Homo sapiens) (UniProt O14656); assay: torsin A binders from cell lysate, primary screen, small-molecule microarray, wild-type, 635/667 nm (AID 1149); conditions: COS7 hTOR1A-WT lysate, 635 nm fluorescence, higher = more signal
# [9] = molecular target: Torsin-1A (Homo sapiens) (UniProt O14656); assay: small-molecule binders of mutant TOR1A in lysate, primary screen, cell lysate, small-molecule microarray, COS7 lysate, 635/667 nm fluorescence (AID 1150); conditions: COS7 hTOR1A mutant lysate, 635 nm fluorescence, higher = more signal;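 note: score pools 667 nm emission and signal to noise measuring lysate protein binding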
# [10] = test system: Sonic hedgehog protein (Shh); assay: small-molecule binders of Shh protein, primary screen, biochemical, small-molecule microarray, 635/667 nm fluorescence (AID 1151); conditions: small-molecule microarray binding, 635 nm fluorescence; higher = more signal;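 note: Shh protein binding to compounds spotted on small-molecule microarray slides; score combines spot fluorescence intensity with signal-to-noise across triplicate slides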
# Sequence of Torsin-1A (Homo sapiens) (O14656 whole entry, looked up): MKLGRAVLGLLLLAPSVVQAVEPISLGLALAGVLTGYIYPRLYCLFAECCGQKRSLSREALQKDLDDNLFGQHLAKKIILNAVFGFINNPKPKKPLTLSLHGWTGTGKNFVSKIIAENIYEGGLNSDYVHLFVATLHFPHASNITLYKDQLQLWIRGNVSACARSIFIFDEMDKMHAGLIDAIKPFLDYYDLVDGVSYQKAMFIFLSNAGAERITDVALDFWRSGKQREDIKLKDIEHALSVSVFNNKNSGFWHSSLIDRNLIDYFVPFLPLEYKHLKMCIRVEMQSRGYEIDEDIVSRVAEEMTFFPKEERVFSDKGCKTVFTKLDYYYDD
# Sequence of Streptavidin (Streptomyces avidinii) (P22629 whole entry, looked up): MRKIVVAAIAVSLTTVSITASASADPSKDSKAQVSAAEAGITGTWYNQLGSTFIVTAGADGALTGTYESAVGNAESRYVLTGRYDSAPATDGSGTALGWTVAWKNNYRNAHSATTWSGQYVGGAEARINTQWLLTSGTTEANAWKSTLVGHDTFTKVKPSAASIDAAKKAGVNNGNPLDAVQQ
SMILES,composite z-score [1],z-score [2],z-score [3],z-score [4],z-score [5],composite z-score [6],composite z-score [7],composite z-score [8],composite z-score [9],composite z-score [10]
COc1ccc([Si](C)(C)[C@H]2[C@H](CCO)O[C@@]3(C(=O)N(Cc4ccc(N(C=O)c5ccccc5)cc4)c4ccccc43)[C@@H]2C)cc1,-0.308,-5.81 (inactive),-0.305 (inactive),1.92 (inactive),-1.24 (inactive),0.114,-0.157,-0.498,-0.074,0.399
COC(=O)[C@@]1(Cc2ccc(F)cc2)[C@H]2c3cc(C(=O)N4CCCC4)n(CCCNc4ncc(C(F)(F)F)cc4Cl)c3C[C@H]2CN1C(=O)c1ccccc1,-0.026,-1.89 (inactive),-0.0456 (inactive),1.74 (inactive),-0.152 (inactive),0.919,0.656,-0.107,-0.0136,-0.516
O=C1O[C@H](c2ccccc2)[C@H](c2ccccc2)N2[C@H]1[C@@H](C(=O)N1CCCCCCC1)[C@]1(C(=O)Nc3ccc(C#CC4=CCCCC4)cc31)[C@H]2c1ccc(OCCO)cc1,1.79,-5.63 (inactive),-0.761 (inactive),0.182 (inactive),-0.617 (inactive),3.17,2.23,1.5,1.88,1.59
CCCC[C@@H]1C[C@H]1[C@@H](NC(=O)C(C)(C)C)c1ccc(C(F)(F)F)cc1,-0.96,-4.27 (inactive),0.0317 (inactive),0.201 (inactive),1.44 (inactive),0.0267,-0.0405,-0.49,-0.869,-1.7
CN(C)CCCCCCNC(=O)[C@@H]1C[C@@H]2C(=O)N[C@@H](Cc3ccccc3)C(=O)N2[C@@H]1c1ccc(O)cc1,0.484,-0.764 (inactive),-0.0157 (inactive),-0.528 (inactive),-0.167 (inactive),0.405,-0.025,0.641,1.37,2.19
COCCOC(=O)N1C(=O)[C@@]2(c3cc(C#CCCO)ccc31)[C@H](C(=O)N1CCCCCCC1)[C@H]1C(=O)O[C@H](c3ccccc3)[C@H](c3ccccc3)N1[C@@H]2c1ccc(OCCO)cc1,0.87,-1.2 (inactive),-0.589 (inactive),-0.581 (inactive),-0.571 (inactive),1.43,1.38,1.8,1.44,1.53
O=C(NCCO)C1=C[C@H](Oc2ccccc2I)[C@@H](O)[C@H](N(Cc2ccco2)C(=O)Cc2ccccc2)C1,0.234,0.0266 (inactive),-0.0382 (inactive),-0.78 (inactive),0.603 (inactive),0.317,-0.202,0.303,0.0805,0.412
[N-]=[N+]=Nc1ccccc1[C@H]1OC(c2ccc(OCCCO)cc2)=N[C@@]1(CCS(=O)(=O)c1ccccc1)C(N)=O,0.79,-1.26 (inactive),-0.563 (inactive),0.96 (inactive),-1.12 (inactive),0.751,0.668,0.875,0.356,0.176
CC1CC/C=C\[C@H]2OC34C=CCN(C(C)(C)C)C(=O)[C@H]3N(CCO)C(=O)[C@@H]4C2C(=O)O1 (stereo not given in full),-0.276,-0.973 (inactive),-0.0996 (inactive),-0.753 (inactive),-0.237 (inactive),-1.59,-0.171,-2.34,-2.49,-0.0338
C=CCNC(=O)[C@@H]1[C@H]2C(=O)O[C@H](c3ccccc3)[C@H](c3ccccc3)N2[C@H](c2ccc(OCCO)cc2)[C@@]12C(=O)Nc1ccc(C#CCC(C(=O)OC)C(=O)OC)cc12,0.187,-3.86 (inactive),0.827 (inactive),0.488 (inactive),-1.19 (inactive),0.316,0.573,0.309,1.46,1.49
COc1cc2c(cc1OC)CN(C(=O)[C@H]1[C@@H]3C(=O)O[C@@H](c4ccccc4)[C@@H](c4ccccc4)N3[C@@H](c3ccc(O)cc3)[C@]13C(=O)Nc1ccc(C#CCCO)cc13)CC2,-0.0279,-1.04 (inactive),-0.827 (inactive),0.0653 (inactive),-0.163 (inactive),0.491,-0.0405,0.0143,0.618,0.0545
COc1ccc([C@H]2OC[C@@H]3C[C@@H](Cc4ccccc4)C(=O)N32)cc1,0.157,-0.316 (inactive),1.01 (inactive),0.978 (inactive),0.627 (inactive),-0.679,-0.0403,0.656,0.556,1.33
COCC(=C=CC[C@@H](O)c1cccc(OCCO)c1)C[C@@H](O)c1ccccn1,0.0068,0.0726 (inactive),0.786 (inactive),0.378 (inactive),-1.16 (inactive),-0.229,-0.0403,0.839,0.344,1.29
C=CC[C@@]1(C(=O)NCCN2CCOCC2)N=C(c2ccc(OCCCO)cc2)O[C@@H]1c1ccccc1N=[N+]=[N-],0.298,-1.56 (inactive),0.45 (inactive),0.185 (inactive),-0.461 (inactive),0.236,-0.0093,-0.0075,0.416,-0.203
CC(C)=CCCC(C)=CC(O)C1C=CC2C(=O)N(C)C(=O)C2N1Nc1ccccc1 (stereo not given),0.485,-2.96 (inactive),-0.545 (inactive),-0.333 (inactive),-0.465 (inactive),1.87,0.115,-0.365,0.178,1.32
CN1C(=O)C2C=CC(C(O)c3ccc([N+](=O)[O-])cc3)N(N3CCCCC3)C2C1=O (stereo not given),0.466,0.576 (inactive),-0.711 (inactive),1.01 (inactive),0.316 (inactive),0.901,0.464,0.319,0.603,-0.041
CC(C)C(CO)N1C(=O)[C@@H]2C3C(=O)OCCC/C=C\[C@H]3OC23C=CCN(CCN2CCOCC2)C(=O)[C@@H]13 (stereo not given in full),0.0992,0.39 (inactive),0.723 (inactive),-0.212 (inactive),-0.0271 (inactive),-0.578,-0.251,-0.111,-0.184,0.856
Cc1ccc(N2C(=O)c3ccccc3[C@@H](C(=O)NC3CC3)[C@@H]2c2ccc(CO)cc2)nc1,-0.645,0.256 (inactive),-0.754 (inactive),-0.062 (inactive),0.986 (inactive),-1.76,-0.282,1.23,0.969,-0.958
O=C1c2ccccc2[C@](Cc2ccccc2I)(C(=O)NCCN2CCOCC2)[C@H](c2ccc(CO)cc2)N1C1CCCCC1,0.379,-3.69 (inactive),0.155 (inactive),-0.168 (inactive),-0.0922 (inactive),0.934,0.216,0.873,0.469,1.52
CCOC(=O)[C@H]1C/C=C/C[C@H](C(=O)OCC)C(=O)O[C@H]2[C@@H](OC)O[C@H](CO)[C@@H](OC(=O)c3c(OC)cccc3OC)[C@@H]2OC1=O,0.172,-4.57 (inactive),0.0437 (inactive),0.0816 (inactive),1.33 (inactive),0.475,-0.0501,0.292,0.209,1.44
COC(=O)[C@@]1(Cc2ccccc2)[C@H]2c3cc(C(=O)N4CCCC4)n(Cc4ccc(S(C)(=O)=O)cc4)c3C[C@H]2CN1C(=O)c1ccccc1,-0.0831,-1.22 (inactive),0.779 (inactive),0.959 (inactive),0.266 (inactive),2.21,0.401,0.758,0.81,-0.344
CO[C@H]1O[C@H](CO)[C@@H](OC(=O)Nc2cccc(F)c2)[C@H](OC(=O)Nc2ccccc2)[C@@H]1OC(=O)Nc1ccccc1,0.343,-5.79 (inactive),-0.125 (inactive),-0.459 (inactive),-0.74 (inactive),0.255,0.289,0.434,0.505,1.17
N#Cc1ccc(NN2C(C(O)C(c3ccccc3)c3ccccc3)C=CC3C(=O)N(c4ccccc4)C(=O)C32)cc1 (stereo not given),0.382,-0.919 (inactive),-0.731 (inactive),0.243 (inactive),-0.69 (inactive),1.21,0.204,0.604,0.274,-0.634
O=C(NCCN1CCOCC1)[C@@H]1c2ccccc2C(=O)N(C2CCCCC2)[C@H]1c1ccc(CO)cc1,-0.178,-0.742 (inactive),0.00698 (inactive),0.791 (inactive),-0.168 (inactive),0.254,-0.153,-0.945,-0.653,-0.908
COCCOC(=O)N1C(=O)[C@@]2(c3ccccc31)[C@H](C(=O)N1CCc3cc(OC)c(OC)cc3C1)[C@H]1C(=O)O[C@H](c3ccccc3)[C@H](c3ccccc3)N1[C@@H]2c1ccc(OCCO)cc1,0.146,-0.704 (inactive),0.73 (inactive),0.685 (inactive),-0.653 (inactive),0.547,0.0569,0.0657,1.21,1.41
CCOC(=O)C[C@H]1[C@H](OC(=O)c2ccc(C(=O)c3ccccc3)cc2)[C@@H](NC(=O)c2ccc3ccccc3n2)c2cc(OCCCO)ccc2N1C(=O)c1ccccc1,0.369,-0.0142 (inactive),0.0839 (inactive),0.498 (inactive),0.0154 (inactive),0.616,0.0561,0.484,0.605,1.2
COC(=O)[C@@]1(Cc2ccccc2)[C@H]2c3cc(C(=O)N(C)C)n(Cc4ccsc4Br)c3C[C@H]2CN1C(=O)c1ccccc1,0.211,-3.35 (inactive),-0.166 (inactive),0.58 (inactive),0.751 (inactive),1.09,0.0737,0.856,0.508,-1.21
CC#CC(=O)Oc1ccccc1C=CC(=O)OCC,-0.0407,-1.99 (inactive),-1.69 (inactive),-0.0696 (inactive),1.7 (inactive),0.066,-0.206,-0.402,0.222,0.0449
